Test results as given in ChEMBL document CHEMBL4513216, “Probing the Open Global Health Chemical Diversity Library for Multistage-Active Starting Points for Next-Generation Antimalarials” (ACS Infect Dis, 2020).
Among all 69,000 compounds or so, about 8,600 (12%) showed an effect of 50% or more. The sample holds strong results, similar compounds and a random draw of the others, so the mix is not that of the screen.

Each molecule was assayed on Plasmodium berghei (assay: Screen against P. berghei liver stage (PbLuc), transformed with Luciferase, at 10uM). Conditions: tested at 10 uM.
Format: functional, HepG2
Work on `NC(=O)CN1CCC(c2csc(Nc3cnccn3)n2)CC1` yielded an INHIBITION of 33.8%.
For `Cc1noc(C)c1C[S+]([O-])Cc1cn2cccc(C)c2n1` (stereo unspecified), the INHIBITION was -41.7%.
Work on `CCS(=O)(=O)c1ccccc1N1CCC(NC(=O)C2CC2)CC1` yielded an INHIBITION of -9.37%.
`CCc1ccccc1OC1CN(C(=O)CN(C)Cc2ccncc2)C1` showed an INHIBITION of 58.1%.
`CN(C)C(=O)CN1CCc2ncnc(NC3CCC3)c2CC1` was tested, and the INHIBITION was 72.9%.
`CN(C)C(=O)CN1CCOCC2(CCN(CC3CCOCC3)CC2)C1` was tested, and the INHIBITION was 34.9%.
With `c1cc(CN2CCC3(CC2)COC(COCC2CC2)C3)ccn1` (stereo unspecified) the INHIBITION was 1.9%.
Molecule `COc1cc(N2C[C@H]3CCC[C@@H](CN4CCOCC4)[C@H]3C2)ncn1` has an INHIBITION of 73%.
With `COCCNc1cc(-c2cccc(C(=O)O)c2C)c2cc[nH]c2n1` the INHIBITION was 58.5%.
`O=C(c1ccncc1F)N1CCc2ncnc(N3CCOCC3)c2CC1` gave an INHIBITION of 5.44%.
`CCCC(C)CS(=O)(=O)NCc1cccnc1N(C)C` (stereo unspecified) was tested, and the INHIBITION was -33.9%.
`CC(=O)NC1CCN(c2nc(N(C)C)nc3c2CCCC3)CC1` showed an INHIBITION of 46.6%.
`Cc1ccc(C(=O)Nc2ccc(OC3CCN(C)CC3)cc2)c(C)c1` showed an INHIBITION of 47%.
For `CS(=O)(=O)N[C@@H]1CN(C(=O)c2cnccn2)[C@@H]2CCCO[C@@H]21`, the INHIBITION was 26.4%.
`Cc1ccc(CN2CCN(C(=O)c3ccccc3O)C(C)C2=O)cc1` (stereo unspecified) was tested, and the INHIBITION was 37.6%.
Molecule `CC1(C)OC(=O)N(CCCC(=O)c2ccc(F)cc2)C1=O` has an INHIBITION of -4.12%.
In the case of `O=C(COC1CCCC1)NCCc1noc(-c2ccccn2)n1`, the INHIBITION is reported as -13.1%.
With `Cc1nc(C)n(C2CCCN(C(=O)c3cc(C4CC4)on3)C2)n1` (stereo unspecified) the INHIBITION was 29.2%.
`O=C(COCc1nc(-c2ccncc2)no1)N1CCOCC1` was tested, and the INHIBITION was 1.06%.
Molecule `O=C(c1cc2c(s1)CCC2)N1CCCC(c2cnccn2)C1` (stereo unspecified) has an INHIBITION of -94%.
For `COCCN(Cc1ccoc1)S(=O)(=O)c1ccc(F)c(C)c1`, the INHIBITION was 0.348%.
`CC(C)c1nnc2n1CCN(c1nc3ccccc3o1)C2` gave an INHIBITION of 16.8%.
Molecule `CCCc1ncc(C(=O)c2ccc(OC)cc2)n1C` has an INHIBITION of 0.29%.
`CN1CCC(O)(CCNC(=O)[C@@]23CNC[C@@H]2CN(C2CCCC2)C3)CC1` showed an INHIBITION of 62.9%.
`O=C(Cn1nc2ccccc2n1)N1CCCn2cncc2C1` showed an INHIBITION of 1.37%.
For `Cc1ccc(C)n1C(C)C(=O)N1CCCN(Cc2cscn2)CC1` (stereo unspecified), the INHIBITION was 26.55%.
`O=C(CCCc1ccccc1)N1CCCC(n2cncn2)C1` (stereo unspecified) was tested, and the INHIBITION was -12.2%.
In the case of `O=C(c1cnccn1)N1CCc2ncnc(-c3cccnc3)c2CC1`, the INHIBITION is reported as 32.7%.
For `CCCc1ccc2oc(C(=O)N3CCN(CCC(N)=O)CC3)c(C)c2c1`, the INHIBITION was 18.5%.
With `CCc1cnc(CCNS(C)(=O)=O)s1` the INHIBITION was 48.3%.
`CCOc1c(F)cccc1C(=O)N(C)CCn1cccn1` showed an INHIBITION of -27.6%.
For `CCc1ccccc1NC(=O)c1cnn(C)c1C`, the INHIBITION was 21.5%.
Work on `C[C@H]1C[C@H]2CN(C(=O)CC3CC3)CC[C@H]2O1` yielded an INHIBITION of 1.94%.
With `Cc1noc(C(C)N(C)Cc2ccco2)n1` (stereo unspecified) the INHIBITION was -33.4%.
`CC(=O)N1CCCC(C(=O)NCCc2ccc(F)c(Br)c2)C1` (stereo unspecified) gave an INHIBITION of 9.72%.
Work on `CN(C)c1nc2c(c(N3CCc4ccccc4C3)n1)CCNC2` yielded an INHIBITION of 66.7%.
For `Cn1ccnc1CN(CCO)Cc1ccc(C(F)(F)F)cc1`, the INHIBITION was 29.8%.
`CN(Cc1nccn1C)C1CCN(CCc2ccccn2)CC1` gave an INHIBITION of -3.2%.
With `Cn1cnnc1C1CCN(C(=O)c2cc(-c3ccccc3)on2)CC1` the INHIBITION was 51%.
In the case of `COC(=O)CCC(=O)N1CCc2nc(C(=O)N3CCOCC3)sc2CC1`, the INHIBITION is reported as -4.99%.
`O=C(c1ncccn1)N1C[C@@H]2COC[C@]2(c2nnc(C3CC3)o2)C1` gave an INHIBITION of -36.5%.
`COc1cc(CN(C)C(=O)NC2CC2)ccc1SC` gave an INHIBITION of 14.3%.
`CCNC(=O)CNS(=O)(=O)c1cc(Br)ccc1F` gave an INHIBITION of 53.6%.
`Cc1nn(C)c(C)c1S(=O)(=O)NCC(C)(O)c1ccc2c(c1)OCO2` (stereo unspecified) gave an INHIBITION of 34.3%.
Molecule `COCCN1C[C@H](NC(=O)CCC(F)(F)F)[C@@H](C(C)C)C1` has an INHIBITION of 30.9%.
In the case of `CCc1noc(CN2CCN(C(=O)c3ccccc3F)CC2)n1`, the INHIBITION is reported as 43.3%.
`CN(C)C1CCN(C(=O)c2cc(-c3ccn(C)n3)n3ccccc23)CC1` gave an INHIBITION of 62.9%.
`CC(C)c1n[nH]c(C2CN(C(=O)c3cc(C4CC4)[nH]n3)CCO2)n1` (stereo unspecified) showed an INHIBITION of -20.2%.
`COCCN1CCc2cc(C(=O)NC(C)C)c(NCC(C)C)nc2CC1` showed an INHIBITION of 74.9%.
With `CC(C)S(=O)(=O)CCN1CCc2c(ncn2C2CC2)C1` the INHIBITION was 67.1%.
`CC(C)OCCN1CCN(c2ccc(CN(C)C)cn2)CC1` was tested, and the INHIBITION was 25.4%.
`O=C(CCNc1ncccn1)N1CCCN(c2nccs2)CC1` showed an INHIBITION of 33.7%.
For `O=C(CCOc1ccccc1F)N1CCOCC1`, the INHIBITION was 48.2%.
Molecule `Cc1cc(CN2CCc3nc(C(C)C)nc(O)c3CC2)c(C)s1` has an INHIBITION of 62.9%.
`CCN(CCCNC(=O)c1ccc(C)[nH]c1=O)S(C)(=O)=O` was tested, and the INHIBITION was 61%.
`NCc1cnn(-c2ccccc2C(=O)N2CCCC(C(N)=O)C2)c1` (stereo unspecified) was tested, and the INHIBITION was 9.05%.
In the case of `CCC(=O)NCCCn1c(-c2cccnc2C)cc2cccnc21`, the INHIBITION is reported as 10.9%.
`Cc1nn(C)c(C)c1C1COCCN1C(=O)CSC(C)(C)C` (stereo unspecified) was tested, and the INHIBITION was 37.6%.
`Cc1oc(-c2ccsc2)nc1CN1CC[C@@H]2CCCC[C@H]2C1` showed an INHIBITION of 28.4%.
Molecule `CCc1n[nH]c(C2CN(C(=O)c3cc(C(N)=O)cs3)CCO2)n1` (stereo unspecified) has an INHIBITION of -15.5%.
`Cc1cccc2c1nc1n2[C@@H](CNC2CCCCC2)COC1` showed an INHIBITION of 51%.
With `CCCc1nnc(N2CCC(N3CCCCCC3)CC2)o1` the INHIBITION was 23.3%.
`COc1ccccc1COCC(O)CN1CC(n2cccn2)C1` (stereo unspecified) gave an INHIBITION of 19.85%.
For `CC1(C)CCN(Cc2ccccc2-c2nc(C(C)(C)C)cc(=O)[nH]2)C1`, the INHIBITION was 57.3%.
With `CC(C)c1nnc(N2C[C@H]3CC[C@@H](C2)N(CC2CCC2)C3)s1` the INHIBITION was 44.6%.
Work on `CN1CCCC(c2cncc(C(=O)NCc3ccccc3Cl)n2)C1` (stereo unspecified) yielded an INHIBITION of -54.1%.
